Data published in PubChem BioAssay (Tox21).
Inconclusive results are not listed. Calls of active or inactive are those of the source. The call rests on the fitted dose curve; in most records, active means well fitted curve in the direction sought with a large enough effect in the repeat runs; inconclusive means weak or mixed curves; inactive means no such curve, though single readings can be large; an effect the other way counts as inactive or inconclusive.

Columns and labels:
[1] = qHTS RealTime-Glo MT Cell Viability Assay in HepG2 cells - 40 hour (AID 1224870); further: nearly all actives have a fitted effect of over 50% in size
How it was run: (§1)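 Real-time viability: cells seeded at 600 per well together with NanoLuc and cell-permeant prosubstrate, compounds added after 5 h incubation. Luminescence tracked at 0, 8, 16, 24, 32 and 40 h of exposure.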

[2] = A CellTox Green Cytotoxicity Assay to monitor cytotoxicity in HEK293 cells - 40 hour (AID 1224871); further: nearly all actives have a fitted effect of over 45% in size
How it was run: (§2)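 Homogeneous no-lysis format: HEK293 cell suspension mixed with CellTox Green reagent, seeded, incubated 5 h at 37 C/5% CO2, then dosed by pintool with compound in DMSO.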

[3] = qHTS RealTime-Glo MT Cell Viability Assay in HEK293 cells - 16 hour (AID 1224872); further: top concentration of the series differs between compounds; nearly all actives have a fitted effect of over 50% in size
How it was run: (§3)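 Assay medium contained NanoLuc luciferase plus cell-permeant prosubstrate, added with HEK293 cells at 600 cells/well. After 5 h at 37 C/5% CO2 compounds were added; plates stayed at 37 C for 40 h with serial luminescence reads.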

[4] = qHTS RealTime-Glo MT Cell Viability Assay in HepG2 cells - 8 hour (AID 1224873); further: nearly all actives have a fitted effect of over 55% in size
How it was run: as §1

[5] = A CellTox Green Cytotoxicity Assay to monitor cytotoxicity in HEK293 cells - 24 hour (AID 1224875); further: series mostly up to about 77 µM; nearly all actives have a fitted effect of over 45% in size
How it was run: as §2

[6] = A CellTox Green Cytotoxicity Assay to monitor cytotoxicity in HepG2 cells - 16 hour (AID 1224876); further: nearly all actives have a fitted effect of over 45% in size
How it was run: (§4)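 Fluorescent DNA-binding dye, 600 HepG2 cells/well, 5 h preincubation then compound in DMSO; same plates read at 0–40 h, 37 C.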

[7] = qHTS RealTime-Glo MT Cell Viability Assay in HepG2 cells - 32 hour (AID 1224877); further: nearly all actives have a fitted effect of over 55% in size
How it was run: (§5)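 qHTS, HepG2, 600 cells/well, RealTime-Glo (NanoLuc + prosubstrate) added with cells; 5 h preincubation; DMSO compound addition; 37 C; luminescence at 0/8/16/24/32/40 h.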

[8] = A CellTox Green Cytotoxicity Assay to monitor cytotoxicity in HepG2 cells - 24 hour (AID 1224878); further: nearly all actives have a fitted effect of over 45% in size
How it was run: as §4

[9] = A CellTox Green Cytotoxicity Assay to monitor cytotoxicity in HepG2 cells - 40 hour (AID 1224879); further: nearly all actives have a fitted effect of over 40% in size
How it was run: as §4

[10] = qHTS RealTime-Glo MT Cell Viability Assay in HEK293 cells - 0 hour (AID 1224880)
How it was run: (§6)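 Measured as luminescence from the same continuously cultured HEK293 wells at successive time points (0, 8, 16, 24, 32, 40 h) after compound addition. Reagent present from seeding; dosing at 5 h; incubation 37 C.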

[11] = A CellTox Green Cytotoxicity Assay to monitor cytotoxicity in HEK293 cells - 32 hour (AID 1224881); further: nearly all actives have a fitted effect of over 40% in size
How it was run: as §2

[12] = A CellTox Green Cytotoxicity Assay to monitor cytotoxicity in HepG2 cells - 0 hour (AID 1224882); further: nearly all actives have a fitted effect of over 35% in size
How it was run: as §4

[13] = A CellTox Green Cytotoxicity Assay to monitor cytotoxicity in HepG2 cells - 32 hour (AID 1224883); further: nearly all actives have a fitted effect of over 50% in size
How it was run: as §4

[14] = A CellTox Green Cytotoxicity Assay to monitor cytotoxicity in HEK293 cells - 8 hour (AID 1224884); further: nearly all actives have a fitted effect of over 35% in size
How it was run: as §2

[15] = qHTS RealTime-Glo MT Cell Viability Assay in HepG2 cells - 16 hour (AID 1224885); further: nearly all actives have a fitted effect of over 50% in size
How it was run: as §5

[16] = qHTS RealTime-Glo MT Cell Viability Assay in HEK293 cells - 8 hour (AID 1224887)
How it was run: as §6

[17] = qHTS RealTime-Glo MT Cell Viability Assay in HepG2 cells - 0 hour (AID 1224889); further: nearly all actives have a fitted effect of over 50% in size
How it was run: as §5

[18] = qHTS RealTime-Glo MT Cell Viability Assay in HEK293 cells - 40 hour (AID 1224874); conditions: RealTime-Glo luminescence; max response: hits give low values; further: nearly all actives have a fitted effect of over 50% in size
How it was run: as §6

[19] = qHTS RealTime-Glo MT Cell Viability Assay in HEK293 cells - 24 hour (AID 1224886)
How it was run: as §3

[20] = A CellTox Green Cytotoxicity Assay to monitor cytotoxicity in HEK293 cells - 16 hour (AID 1224888); further: nearly all actives have a fitted effect of over 35% in size
How it was run: as §2
On the % scale 0 is the no-effect control and ±100 the full control effect.

Nc1cccc2c(=O)[nH][nH]c(=O)c12
inactive: Potency [1] | Potency [2] | Potency [3] | outcome [4] | Potency [5] | Potency [6] | Potency [7] | Potency [8] | Potency [9] | Potency [10] | Potency [11] | Potency [12] | Potency [13] | Potency [14] | outcome [15] | Potency [16] | Potency [17]

CCCCCCCCOCCCN
inactive: Potency [1] | Potency [2] | Potency [3] | outcome [4] | max response [18] 2.92% | Potency [5] | Potency [6] | Potency [7] | Potency [8] | Potency [9] | Potency [11] | Potency [12] | Potency [13] | outcome [15] | Potency [19] | Potency [16] | Potency [20]

COC=O
inactive: activity change, negative = cytotoxic [1] 0.3% [at 6.97 µM] | cytotoxicity increase [2] -12.8% [at 6.97 µM] | viability change, negative = cytotoxic [4] 6.21% [at 6.97 µM] | max response [18] 19.4% | activity change [5] -10.8% [at 6.97 µM, hits give high values] | cytotoxicity increase [6] -4.94% [at 6.97 µM] | activity change, negative = cytotoxic [7] 2.87% [at 6.97 µM] | cytotoxicity [8] -6.04% [at 6.97 µM] | cytotoxicity increase [9] -7.18% [at 6.97 µM] | activity change, negative = cytotoxicity [10] -6.16% [at 6.97 µM] | cytotoxicity increase [11] -12.1% [at 6.97 µM] | cytotoxicity [12] 0.137% [at 6.97 µM] | cytotoxicity increase [13] -4.32% [at 6.97 µM] | cytotoxicity increase [14] -11.8% [at 6.97 µM] | activity change, negative = cytotoxic [15] 5.42% [at 6.97 µM] | activity change, negative = cytotoxicity [19] 14.1% [at 6.97 µM] | activity change, negative = cytotoxicity [16] 3.22% [at 6.97 µM] | activity change [20] -10.1% [at 6.97 µM, hits give high values] | activity change, negative = cytotoxicity [17] -11.5% [at 6.97 µM]

CCCCCCCCS
inactive: Potency [1] | Potency [2] | Potency [3] | outcome [4] | max response [18] 7.45% | Potency [5] | Potency [6] | Potency [7] | Potency [8] | Potency [9] | Potency [11] | Potency [12] | Potency [13] | Potency [14] | outcome [15] | Potency [19] | Potency [16] | Potency [17]

CC1(C)[C@@H]2CC[C@]3(C2)[C@@H]1C(=O)CCC3(C)C
inactive: Potency [1] | Potency [2] | Potency [3] | outcome [4] | max response [18] 3.71% | Potency [5] | Potency [6] | Potency [7] | Potency [8] | Potency [9] | Potency [11] | Potency [12] | Potency [14] | outcome [15] | Potency [19] | Potency [16] | Potency [20] | Potency [17]

CCCCCCCCCCCCSCCOCCO
inactive: Potency [1] | Potency [2] | outcome [4] | max response [18] -17.3% | Potency [5] | Potency [6] | Potency [7] | Potency [8] | Potency [9] | Potency [10] | Potency [11] | Potency [12] | Potency [13] | Potency [14] | outcome [15] | Potency [19] | Potency [16] | Potency [20] | Potency [17]

O=P(c1ccccc1)(c1ccccc1)c1ccccc1
inactive: Potency [1] | Potency [2] | outcome [4] | max response [18] -19% | Potency [5] | Potency [6] | Potency [7] | Potency [8] | Potency [9] | Potency [10] | Potency [11] | Potency [12] | Potency [13] | Potency [14] | outcome [15] | Potency [19] | Potency [16] | Potency [20] | Potency [17]

CCC(CC)C(=O)O
inactive: Potency [1] | Potency [2] | Potency [3] | outcome [4] | max response [18] 15% | Potency [5] | Potency [6] | Potency [7] | Potency [8] | Potency [9] | Potency [11] | Potency [12] | Potency [13] | Potency [14] | outcome [15] | Potency [19] | Potency [16] | Potency [20] | Potency [17]

CS(C)=O
inactive: Potency [1] | Potency [2] | Potency [3] | outcome [4] | Potency [5] | Potency [6] | Potency [7] | Potency [8] | Potency [9] | Potency [10] | Potency [11] | Potency [12] | Potency [14] | outcome [15] | Potency [16] | Potency [20] | Potency [17]

CCOCCn1c(N2CCCN(C)CC2)nc2ccccc21
inactive: Potency [1] | Potency [2] | outcome [4] | max response [18] -3.4% | Potency [5] | Potency [6] | Potency [7] | Potency [8] | Potency [9] | Potency [10] | Potency [11] | Potency [12] | Potency [13] | Potency [14] | outcome [15] | Potency [19] | Potency [16] | Potency [20] | Potency [17]
